Screens (PubChem)
PolyA inhibitor: yeast polyadenylation inhibition. hit rate 0.02% among 300,000. AID 1875. activity score, % at 12 µM. S. cerevisiae SKY197-pL101 polyadenylation reporter, beta-gal luminescence; efflux-impaired pdr1/pdr3 knockout yeast; score 100 = 6 SD above DMSO;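 active = lowest replicate activity score at least 50, where 100 means six control SD above control mean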;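 also: yeast exposed to compound for 9 h at 30 °C; higher score means more reporter readthrough which indicates perturbed polyadenylation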
p-CIP stab down: compounds decreasing mouse p/CIP protein stability; Q05BA5; F442A p/CIP-EGFP cells, EGFP fluorescence, 16 h; decrease of EGFP signal, % at 10 µM; hit rate 0.01% among 290,000; AID 1984;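 active = EGFP signal decrease of at least 30% at 10 µM or well 3 SD below plate mean, unless failing retest; inactive = the rest, including hits failing retest or dose response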
AHR activator: human AHR activation; P35869; AHR-responsive luciferase reporter cells, luminescence; activation, % at 5 µM; hit rate 2.5% among 320,000; in the data active = activation above about 47%
Target sequence (P35869 whole entry, looked up): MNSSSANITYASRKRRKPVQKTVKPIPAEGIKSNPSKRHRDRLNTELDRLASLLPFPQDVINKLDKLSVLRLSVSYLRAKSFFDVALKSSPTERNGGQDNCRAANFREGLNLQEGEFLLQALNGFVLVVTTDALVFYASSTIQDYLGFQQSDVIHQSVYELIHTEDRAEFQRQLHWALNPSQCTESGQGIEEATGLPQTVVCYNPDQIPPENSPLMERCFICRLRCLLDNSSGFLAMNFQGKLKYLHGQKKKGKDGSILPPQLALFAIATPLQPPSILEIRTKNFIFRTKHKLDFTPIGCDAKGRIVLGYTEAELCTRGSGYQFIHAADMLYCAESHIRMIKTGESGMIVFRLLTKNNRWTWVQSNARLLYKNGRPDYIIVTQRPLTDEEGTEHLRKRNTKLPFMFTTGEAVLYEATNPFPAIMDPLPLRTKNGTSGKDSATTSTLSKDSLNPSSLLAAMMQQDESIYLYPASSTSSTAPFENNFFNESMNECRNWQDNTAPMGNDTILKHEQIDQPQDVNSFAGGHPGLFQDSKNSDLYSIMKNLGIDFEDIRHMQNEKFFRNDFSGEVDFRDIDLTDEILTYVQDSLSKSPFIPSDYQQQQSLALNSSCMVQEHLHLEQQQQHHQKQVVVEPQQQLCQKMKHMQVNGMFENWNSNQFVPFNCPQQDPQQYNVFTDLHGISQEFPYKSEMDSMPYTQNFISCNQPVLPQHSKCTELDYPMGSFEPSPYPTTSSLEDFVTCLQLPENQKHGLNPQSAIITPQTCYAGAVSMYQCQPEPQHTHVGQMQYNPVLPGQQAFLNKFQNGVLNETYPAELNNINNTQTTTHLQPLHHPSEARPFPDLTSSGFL
HIF activator: HIF pathway transcriptional activation. U2OS HRE-luciferase reporter, luminescence; normalized: DMSO 0%, desferrioxamine 100%. activation, % at 7.5 µM (by protocol). hit rate 0.32% among 300,000;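 active = mean activation of at least 10% of the iron chelator positive control signal, with at least half of replicates also reaching 10%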
Platelet DG rel: platelet dense granule release activity. inhibition, %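 (compounds screened at 7.5 µM in platelet-rich plasma)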. human platelet-rich plasma, SFLLRN dense granule ATP release, luminescence. hit rate 0.22% among 300,000;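 active = mean replicate score, as percent of positive control, at or above 50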
AHR act confirm: confirmation of human aryl hydrocarbon receptor activators; hit rate 87% among 2,300; human cells, AHR-responsive luciferase reporter, luminescence; shares compounds with AHR activator; activation, % at 9 µM; AID 2845; in the data active = activation above about 49%;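 also: HepG2 hepatoma cells carrying a DRE-driven firefly luciferase reporter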
PXR counter: counter-screen for AHR activators: human PXR activators. shares compounds with AHR activator. cell-based PXR reporter, luciferase luminescence. activation, % at 11.6 µM. hit rate 88% among 2,300. AID 434939; in the data active = activation above about 11%;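 also: human hepatoma DPX-2 cells expressing full-length human PXR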
Each line names hits and unclear results; the compound was inactive in the other large screens (follow-up assays come after a bar, where shown). A selection: hits, their analogues and other compounds. The true share with any hit is near 2.8%.

CN(C)c1ccc(NC(=O)c2ccc3nsnc3c2)cc1	none
O=C(Nc1ccc(Cl)cc1)c1ccc2nsnc2c1	AHR activator 85 | AHR act confirm 143 | PXR counter 12
CCn1c(-c2ccccc2O)n[nH]c1=S	none
Fc1ccccc1-c1ccc(/C=N/Nc2nc3ccccc3[nH]2)o1	AHR activator 84 (no result: PolyA inhibitor) | AHR act confirm 78 | PXR counter 11
O=C(CSc1ncn[nH]1)N1N=C2/C(=C/c3ccccc3)CCCC2C1c1ccccc1 (stereo unspecified)	AHR activator 98 | AHR act confirm 88 | PXR counter 74
O=[N+]([O-])c1cc(/C=N\Nc2ccccn2)ccc1Cl	none
COc1ccccc1C(=O)Nc1cccc(SC)c1	AHR activator 83 | AHR act confirm 85 | PXR counter 23
CCOc1ccccc1OCC(=O)Nc1nc2ccccc2[nH]1	none
CC(/C=C/c1cccc([N+](=O)[O-])c1)=N/NC(=O)c1cccnc1	AHR activator 85 | AHR act confirm 77
Cc1cccc(-[n+]2c(C)cc(C)c3c(=O)[nH]c(=O)[nH]c32)c1	none
C(=N\Nc1nc2ccccc2s1)/c1ccco1	AHR activator 103 (no result: HIF activator) | AHR act confirm 105 | PXR counter 30
Cc1cc(C)cc(C(=O)NCc2ccc3c(c2)OCO3)c1	AHR activator 106 | AHR act confirm 75 | PXR counter 52
CC1CCN(c2nc(Cl)nc(Nc3ccc([N+](=O)[O-])cc3)n2)CC1	none
c1ccc2c(c1)oc1c(NCCCn3ccnc3)ncnc12	AHR activator 106 | AHR act confirm 110 | PXR counter 22
O=C(NCC(O)c1ccc([N+](=O)[O-])cc1)c1cccc(S(=O)(=O)N2CCCC2)c1 (stereo unspecified)	none
NCCCn1c(C(=O)c2ccc(Cl)cc2)c2ccc(C(F)(F)F)cc2[n+]1[O-]	AHR activator 100 (no result: p-CIP stab down) | AHR act confirm 104 | PXR counter 29
CCOc1ccccc1NC(=O)Nc1ccncc1	AHR activator 139 | AHR act confirm 86 | PXR counter 18
CCn1c(SCC(=O)NCCc2ccccc2)nc2c([nH]c3ccccc32)c1=O	AHR activator 109 | AHR act confirm 86 | PXR counter 168
COc1ccc(O)c(-c2cc(-c3ccc(F)cc3)n[nH]2)c1	AHR activator 96 | AHR act confirm 159 | PXR counter 15
COc1ccccc1C(=O)NC(=S)/C=C1/N(C)c2ccccc2C1(C)C	AHR activator 81 | AHR act confirm inactive | PXR counter 100
COc1ccc(/C=N/NC(=O)c2nc(Cl)c(Cl)c(N)c2Cl)cc1COc1ccccc1F	AHR activator 116 | AHR act confirm 99 | PXR counter 105
CC(=O)N1N=C(c2cccs2)CC1c1cccs1 (stereo unspecified)	none
C/C(=N\NC(=O)c1cccc(S(=O)(=O)N2CCOCC2)c1)c1cc2ccccc2o1	none
Nc1nc(-c2ccccc2)nc(-c2ccccc2O)n1	AHR activator 84 (no result: p-CIP stab down) | AHR act confirm 107 | PXR counter 13
CCOC(=O)C1CCN(C(=O)c2ccccc2CCc2ccccc2)CC1	none
Cc1ccc(C(=O)Nc2ccccc2-c2ccccc2)cc1[N+](=O)[O-]	none
Nc1nc(-c2ccccc2)cc(-c2ccccc2O)n1	AHR activator 82 | AHR act confirm 174 | PXR counter 22
O=C(Nc1ccc(Cl)cc1)c1ccc2snnc2c1	AHR activator 129 | AHR act confirm 103 | PXR counter 26
Nc1cccc(Nc2ncnc3ccccc23)c1	AHR activator 152 | AHR act confirm 65
COc1ccccc1N(CC(O)Cn1c2ccccc2c2ccccc21)S(=O)(=O)c1ccccc1 (stereo unspecified)	none
Cn1cnc(S(=O)(=O)NCc2ccc(Br)cc2)c1	none
CCCCc1ccc(Nc2ncccc2C#N)cc1	none
CCOc1ccc(NC(=O)C2C3C=CC4(O3)C2C(=O)N(Cc2cccnc2)C4C(=O)NC2CCCCC2)cc1 (stereo unspecified)	none
Cc1ccccc1C(=O)Nc1ccc2c(c1)C(=O)NC2=O	none
COc1ccc(Cl)cc1C(=O)Nc1ccc2c(c1)OCO2	AHR activator 92 | AHR act confirm 105 | PXR counter 81
CCCc1ccccc1OCCNS(=O)(=O)c1cc2c(cc1C)OCC(=O)N2	none
Cc1ccc2c(c1)CCCN2C(=O)Nc1ccc2c(c1)OCO2	AHR activator 106 | AHR act confirm 96 | PXR counter 83
OCC(O)/C=N/Nc1nc2ccccc2s1 (stereo unspecified)	none
O=c1c2cccc3c2c(nn1CN1CCOCC1)-c1ccccc1-3	none
CC1=Nc2ccccc2/C1=C/c1sc(=O)n(CC(=O)N2CCCC2)c1O	none
CCOC(=O)/C(C#N)=C/C1=C(N2CCCC2)CC(C)(CC)OC1 (stereo unspecified)	none
Cc1cc(C)n2cc(-c3ccc(Cl)cc3)c(C(=O)O)c2n1	AHR activator 96 | AHR act confirm 106
CC1CCCCN1CC(O)COCc1ccccc1 (stereo unspecified)	none (no result: AHR activator)
C/C(CC(=O)Nc1cc(Cl)ccc1Cl)=N\NC(=O)c1ccco1	AHR activator 91 | AHR act confirm inactive | PXR counter 16
O=C(NNC(=O)c1sccc1-n1cccc1)c1ccc(F)cc1	AHR activator 112 | AHR act confirm inactive | PXR counter inactive
O=C(NCCc1csc(-c2ccc(C(F)(F)F)cc2)n1)c1cccs1	none
C=CCn1c(O)c(N=NC(=S)Nc2ccccc2F)c2ccccc21	AHR activator 137 | AHR act confirm 83 | PXR counter 79
Cc1cc(C)nc(SCc2nc(N)nc(-c3ccccc3O)n2)n1	AHR activator 84 | AHR act confirm 91 | PXR counter 38
COc1cccc(NC(=O)Nc2cc(NC(=O)Nc3cccc(OC)c3)c(C)nc2C)c1	AHR activator 91 | AHR act confirm 50 | PXR counter 15
COc1ccc(Nc2ncnc3sccc23)cc1	none
FC(F)(F)c1cnc(COc2cc(Cl)cc(Cl)c2)c(Cl)c1	none
CC1=C(c2ccccc2)SC2=NCCN21	none (no result: AHR activator)
CCOc1ccccc1NC(=O)NCc1ccc2c(c1)OCO2	AHR activator 97 | AHR act confirm 74 | PXR counter 40
N#Cc1c(-c2cccs2)cc(-c2ccccn2)nc1N	AHR activator 80 | AHR act confirm 98 | PXR counter 23
COc1ccc(-n2nnnc2SCC(=O)Nc2nc3c(s2)CCCC3)cc1	none
CCc1cccc(C)c1NC(=O)C1CCCN1C(=O)NCc1ccccc1 (stereo unspecified)	none
O=C(NC(=S)NCc1ccccc1)c1ccc2c(c1)OCO2	AHR activator 84 | AHR act confirm 61 | PXR counter 19
COc1ccc(/C(N)=N/OC(=O)c2cccs2)cc1	none
